Test [1] can be described thus: AP1 Signaling Pathway (AID 357; active = well fitted curve in either direction with a large enough effect, not every such curve was filed as active;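 note: ME-180 reporter cells stimulated with EGF at its EC50 level; % is set by controls: 0 for no effect and ±100 for the full control effect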). The gist of the method: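 Modulation of EGF-driven AP-1 transcription was assessed with a beta-lactamase reporter in ME-180 cells. Compound and EC50 EGF were co-incubated 5 hours at 37 °C before 2.5-hour CCF4 loading at room temperature and dual-emission reading.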
Test [2] addresses Cytochrome P450 1A2 (Homo sapiens) (UniProt P05177). As to the kind of experiment: p450-cyp1a2 (AID 410; calls by dose curve; note: potency is the fitted concentration of half-maximal effect). In a few lines: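 Read-out is luminescence from luciferin produced by CYP1A2 demethylation of Luciferin-ME (100uM, at Km). Detection reagent stopped the 60 min NADPH-dependent reaction; signals were normalized to 57 uM furafylline.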
Test [3] in a line: NFAT Signaling Pathway (AID 444; active = well fitted curve in either direction with a large enough effect, not every such curve was filed as active;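 note: carbachol stimulus at about its EC50 of 1 µM final; % is set by controls: 0 for no effect and ±100 for the full control effect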). The note with it: Jurkat NFAT-bla M1, carbachol, beta-lactamase ratio, 5 h; at 38 µM (top of the series). In a few lines:
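Read-out: CCF4 FRET ratio (460 nm/530 nm) after 1 h RT dye loading, used for %activity and AC50 from titration series. Cells: Jurkat NFAT-β-lactamase/M1 line, treated with compound plus 1 uM carbachol for 5 h, 37 °C.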

Test [4] can be described thus: Stat Signaling Pathway (AID 446; active = well fitted curve in either direction with a large enough effect, not every such curve was filed as active;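 note: ME-180 cervical cancer cells given 40 pM IL-6 alongside compound; SIE-controlled beta-lactamase reporter measured as 460/530 nm FRET emission ratio; % is set by controls: 0 for no effect and ±100 for the full control effect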). The gist of the method: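 Compound effects on IL-6-induced STAT reporter activity were measured in ME-180 cells. After overnight culture, cells were co-treated with 40 pM IL-6 for 5 hrs before beta-lactamase substrate loading at room temperature.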
The target of test [5] is Glucocorticoid receptor (Homo sapiens) (UniProt P04150). The experiment in a line: GR-EFC Redistribution (AID 451; calls by dose curve; note: potency is the fitted concentration of half-maximal effect). Conditions: CHO-K1 GR-EFC translocation, beta-gal luminescence, 2 h. In a few lines: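 Translocation of GR-ED fusion to nuclear EA restores b-gal, read by luminescence after 1 h room-temperature detection. Engineered CHO-K1 biosensor cells, 1,000/well, exposed 2 h at 37 C to titrations up to 46 uM final.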
Glucocorticoid receptor (Homo sapiens), sequence (P04150 whole entry, looked up, the tested form may be a part): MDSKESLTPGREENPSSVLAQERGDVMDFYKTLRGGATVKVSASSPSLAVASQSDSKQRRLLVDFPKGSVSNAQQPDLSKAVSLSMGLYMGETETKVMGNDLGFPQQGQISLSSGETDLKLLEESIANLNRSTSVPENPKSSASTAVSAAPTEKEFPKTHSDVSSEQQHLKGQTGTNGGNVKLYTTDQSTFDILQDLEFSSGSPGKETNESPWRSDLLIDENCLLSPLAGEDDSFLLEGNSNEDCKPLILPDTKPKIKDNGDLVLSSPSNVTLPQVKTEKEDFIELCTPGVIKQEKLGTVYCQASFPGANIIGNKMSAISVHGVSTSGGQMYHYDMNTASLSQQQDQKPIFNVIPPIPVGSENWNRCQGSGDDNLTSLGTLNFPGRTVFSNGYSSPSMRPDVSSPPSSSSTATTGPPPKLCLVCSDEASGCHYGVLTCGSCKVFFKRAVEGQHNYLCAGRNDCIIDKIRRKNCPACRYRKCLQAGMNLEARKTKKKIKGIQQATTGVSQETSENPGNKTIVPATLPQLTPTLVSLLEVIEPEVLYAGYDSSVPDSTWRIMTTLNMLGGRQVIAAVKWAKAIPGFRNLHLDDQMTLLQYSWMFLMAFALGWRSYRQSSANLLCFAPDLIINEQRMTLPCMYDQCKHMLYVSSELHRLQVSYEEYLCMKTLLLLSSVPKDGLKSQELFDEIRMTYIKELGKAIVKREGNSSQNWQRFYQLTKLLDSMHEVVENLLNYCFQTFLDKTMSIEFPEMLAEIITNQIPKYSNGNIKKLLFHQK

Test [6] deals with 3',5'-cyclic-AMP phosphodiesterase 4B (Homo sapiens) (UniProt Q07343). The experiment in a line: qHTS Assay for Inhibitors of PDE-IV (AID 607; active = well fitted activation curve with a large enough effect in the main read-out, with a control signal flat, not every such curve was filed as active; note: % of control where 0% means no effect). In a few lines: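 ACTOne HEK293 cells carry a modified cAMP-gated CNG channel and express endogenous PDE4; plated 1000 cells/well, compounds up to 22.9 uM final. Membrane-potential dye fluorescence (ex 535/em 590) was read; parental cells received 10 uM forskolin + 100 uM RO 20-1724.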
(qHTS replaces the single test concentration by a dilution series.)

Test [7] addresses Guanine nucleotide-binding protein G(i) subunit alpha-1 (Homo sapiens) (UniProt P63096). The experiment in a line: qHTS Assay for Inhibitors of RGS12 GoLoco Motif Activity (Green Fluorophore) (AID 879).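 Note: 0% = labeled peptide with Gαi1 and full inhibition = labeled peptide alone without protein; negative values mean loss of peptide binding seen as reduced polarization.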 The gist of the method: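 A drop in FITC polarization marked displacement of the FITC-tagged RGS12 GoLoco peptide (10 nM) from Gαi1 (50 nM). Compounds were incubated 10 min at room temperature in Tris pH 7.5 buffer containing 150 mM NaCl, 0.1 mM GDP and 0.05% NP40; unlabeled peptide titration served as control.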

For test [8], the target named is Cytochrome P450 3A4 (Homo sapiens) (UniProt P08684). The experiment in a line: qHTS Assay for Inhibitors and Substrates of Cytochrome P450 3A4 (AID 884). Note: % is set by controls: 0 for no effect and ±100 for the full control effect; nearly all actives have a fitted effect of over 50% in size. The gist of the method: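 Luminescent readout of luciferin produced by CYP3A4 (20 nM) dealkylation of Luciferin-PPXE, 25 uM (its KM). NADPH-driven reaction ran 60 min at RT after 10 min compound preincubation; data scaled to 57 uM ketoconazole as 100% inhibition.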
Cytochrome P450 3A4 (Homo sapiens), sequence (P08684 whole entry, looked up): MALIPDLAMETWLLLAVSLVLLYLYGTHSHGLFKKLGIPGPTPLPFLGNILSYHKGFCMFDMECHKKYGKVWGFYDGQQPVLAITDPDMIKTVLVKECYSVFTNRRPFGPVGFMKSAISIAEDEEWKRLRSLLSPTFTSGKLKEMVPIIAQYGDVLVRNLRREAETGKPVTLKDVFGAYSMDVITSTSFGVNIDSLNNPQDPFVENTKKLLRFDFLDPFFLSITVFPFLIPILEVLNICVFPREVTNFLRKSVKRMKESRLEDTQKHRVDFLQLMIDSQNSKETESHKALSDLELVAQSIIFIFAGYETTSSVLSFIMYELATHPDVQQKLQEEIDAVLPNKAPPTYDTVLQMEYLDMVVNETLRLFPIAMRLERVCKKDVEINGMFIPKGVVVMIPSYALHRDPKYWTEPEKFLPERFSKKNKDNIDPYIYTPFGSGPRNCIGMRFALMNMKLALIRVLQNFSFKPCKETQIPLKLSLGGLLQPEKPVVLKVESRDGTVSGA

For test [9] the target is unchanged. As to the kind of experiment: qHTS Assay for Activators of Cytochrome P450 3A4 (AID 885). Note: potency is the fitted concentration of half-maximal effect; nearly all actives have a fitted effect of over 65% in size. The gist of the method:
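CYP3A4 activity: Luciferin-PPXE O-dealkylation, 25uM substrate, 200mM KPO4, RT throughout. Read-out is luciferase luminescence; higher values reflect activation.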

The nature of test [10]: qHTS Assay for Identification of Small Molecule Antagonists for NFkB Signaling Pathway (AID 895; active = well fitted inhibition curve with a large enough effect in the signal ratio, with a control signal flat, not every such curve was filed as active; the % refers to the signal ratio; note: % is set by controls: 0 for no effect and ±100 for the full control effect). In a few lines:
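Beta-lactamase reporter read-out (460 and 530 nm emission ratio, 405 nm excitation, 2 hrs substrate loading RT) after 5 hr stimulation with 10 pM TNF alpha in compound-treated NFkB-bla ME-180 cells in low-serum medium.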

The target of test [11] is Cytochrome P450 2C19 (Homo sapiens) (UniProt P33261). As to the kind of experiment: qHTS Assay for Inhibitors and Substrates of Cytochrome P450 2C19 (AID 899). Note: potency is the fitted concentration of half-maximal effect; nearly all actives have a fitted effect of over 60% in size. The gist of the method: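 5nM enzyme + 10uM Luciferin-H EGE (=KM), 50mM KPO4; cpd pin-transferred, 10 min 37C; NADPH regen, 60 min 37C; stopped w/ luciferin detection reagent, 20 min; luminescence. Normalized to 57uM ketoconazole (AC100).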
Cytochrome P450 2C19 (Homo sapiens), sequence (P33261 whole entry, looked up): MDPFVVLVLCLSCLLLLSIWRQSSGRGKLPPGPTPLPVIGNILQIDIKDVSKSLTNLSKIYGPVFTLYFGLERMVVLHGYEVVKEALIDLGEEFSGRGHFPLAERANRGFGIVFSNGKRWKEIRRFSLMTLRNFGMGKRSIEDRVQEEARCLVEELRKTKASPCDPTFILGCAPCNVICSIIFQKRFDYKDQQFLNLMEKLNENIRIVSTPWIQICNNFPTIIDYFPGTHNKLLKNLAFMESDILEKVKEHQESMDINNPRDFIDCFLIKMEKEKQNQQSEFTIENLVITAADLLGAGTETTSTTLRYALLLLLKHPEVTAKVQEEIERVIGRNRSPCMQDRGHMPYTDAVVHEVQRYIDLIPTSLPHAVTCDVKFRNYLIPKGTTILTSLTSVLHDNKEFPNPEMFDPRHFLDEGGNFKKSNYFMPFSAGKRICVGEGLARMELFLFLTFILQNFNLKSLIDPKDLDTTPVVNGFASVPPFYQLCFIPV

A short description of test [12]: qHTS Assay for Identification of Small Molecule Agonists for Thrombopoietin (TPO) Signaling Pathway (AID 917). Note: % is set by controls: 0 for no effect and ±100 for the full control effect. The gist of the method:
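Stimulation at the TPO EC50 (26 pM final) was used to detect activators. Ba/F3 mouse cells bearing human TPO receptor and a luciferase reporter under the Glycoprotein IIb promoter were exposed to compounds for 24 hrs at 37 C.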

Test [13] deals with Muscarinic acetylcholine receptor M1 (Rattus norvegicus) (UniProt P08482). The experiment in a line: qHTS Assay for Antagonists of Acetylcholine Muscarinic M1 Receptor: Kinetic Measurement of Intracellular Calcium Response (AID 943).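 Note: Fluo-4 calcium signal as peak divided by basal fluorescence over 4 min; nearly all actives have a fitted effect of over 75% in size.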 The gist of the method:
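Quantitative HTS in CHO-M1 (rat receptor) cells: 10 min compound exposure ahead of 100 nM carbachol, Fluo-4 fluorescence followed 4 min, value expressed as peak-to-basal ratio.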

The target is the same in test [14]. The experiment in a line: qHTS Assay for Antagonists of Acetylcholine Muscarinic M1 Receptor: Measurement of IP-One Response (AID 944). Note: nearly all actives have a fitted effect of over 75% in size. The gist of the method:
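Antagonism was measured as loss of carbachol-driven (EC80) IP1 accumulation in CHO cells carrying rat M1, using a homogeneous IP-One TR-FRET kit read at 620 and 665 nm.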

In test [15] the target is Pyruvate kinase PKM (Homo sapiens) (UniProt P14618). The experiment in a line: qHTS Assay for Activators of Human Muscle Pyruvate Kinase (AID 954; active = well fitted curve in the direction sought with a large enough effect, not every such curve was filed as active;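 note: 0% = uninhibited enzyme and -100% = no enzyme or full thiadiazolimine inhibition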). In a few lines: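 A coupled luminescent readout tracked ATP made from ADP by purified PKM2. Final conditions included 0.1 nM enzyme, PEP and ADP at 0.5 and 0.1 mM, pH 7.2 imidazole buffer with BSA, and a one-hour room-temperature reaction.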

The target in test [16] is Alpha-galactosidase (Coffea arabica) (UniProt Q42656). The experiment in a line: Counterscreen for Glucocerebrosidase Inhibitors: qHTS Assay for Coffee Bean alpha-Galactosidase at pH 4.5 (AID 957).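 Note: plate controls were enzyme alone for no effect and no enzyme for full effect.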 The gist of the method: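 Quantitative HTS of compounds (0.7 nM to 77 uM) against coffee bean alpha-galactosidase at pH 4.5, measuring 4-methylumbelliferone fluorescence released from 80 uM substrate.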
Alpha-galactosidase (Coffea arabica), sequence (Q42656 whole entry, looked up): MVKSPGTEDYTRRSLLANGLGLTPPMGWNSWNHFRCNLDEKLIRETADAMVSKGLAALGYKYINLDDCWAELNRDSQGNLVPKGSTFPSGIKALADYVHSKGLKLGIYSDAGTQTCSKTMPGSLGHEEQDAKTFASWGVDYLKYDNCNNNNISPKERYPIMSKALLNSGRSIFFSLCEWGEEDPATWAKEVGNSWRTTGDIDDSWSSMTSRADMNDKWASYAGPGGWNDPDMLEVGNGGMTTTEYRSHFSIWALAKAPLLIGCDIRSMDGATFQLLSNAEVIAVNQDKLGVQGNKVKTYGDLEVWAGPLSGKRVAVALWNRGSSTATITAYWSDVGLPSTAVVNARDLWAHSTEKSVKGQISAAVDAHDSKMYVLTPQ
On the technique in general: Counterscreens check selectivity or assay interference.

Test [17] addresses Pyruvate kinase (Leishmania mexicana) (UniProt Q27686). As to the kind of experiment: qHTS Validation Assay for Activators of Leishmania Mexicana Pyruvate Kinase (AID 959). In a few lines:
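Purified LmPYK (E451W mutant, 0.2 nM) was incubated 1 h at room temperature with 0.5 mM PEP and 0.1 mM ADP in 50 mM imidazole pH 7.2, 50 mM KCl, 7 mM MgCl2; ATP formed was read by PKLight luminescence, normalized to DMSO wells.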

Test [18] addresses Alpha-galactosidase A (Homo sapiens) (UniProt P06280). The experiment in a line: Counterscreen for Glucocerebrosidase Inhibitors: qHTS Assay for Human alpha-Galactosidase at pH 4.5 (AID 992). Note: 0% is about no effect. In a few lines: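 Citrate buffer pH 4.5, Tween-20 0.005%. Enzyme 2 nM, substrate 80 uM, 20 min RT. Stop pH 10. Fluorescence Ex 365/Em 440. AC50 by Hill fit.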
The target in test [19] is alpha-glucosidase (Oryza sativa, rice) (UniProt Q653V4). The experiment in a line: Counterscreen for Glucocerebrosidase Inhibitors: qHTS Assay for Rice alpha-Glucosidase at pH 5.0 (AID 997).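 Note: 0% = full activity with enzyme and -100% = basal without enzyme.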 The gist of the method:
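Endpoint fluorogenic assay at pH 5.0: compounds (0.7 nM to 77 uM) titrated against 4 nM rice enzyme and 400 uM 4-MU-alpha-glucoside for 20 min at room temperature; NaOH/glycine stop, read ex 365/em 440 nm, Hill-fitted AC50.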

The target of test [20] is Alpha-galactosidase (Coffea arabica) (UniProt Q42656). The experiment in a line: Counterscreen for Glucocerebrosidase Inhibitors: qHTS Assay for Coffee Bean alpha-Galactosidase at pH 5.9 (AID 998).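 Note: plate controls were uninhibited enzyme for no effect and no-enzyme basal signal for full effect.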 The gist of the method:
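Fluorogenic 4-MU substrate hydrolysis, 80 uM substrate and 2 nM coffee bean alpha-galactosidase, pH 5.9 citrate buffer, 20 min at room temperature, then NaOH/glycine stop. Titration 0.7 nM–77 uM, normalized to no-enzyme and enzyme controls, AC50 via Hill equation.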

Test [21] deals with DNA repair nuclease/redox regulator APEX1 (Homo sapiens) (UniProt P27695). As to the kind of experiment: qHTS Validation Assay for Inhibitors of the Human Apurinic/apyrimidinic Endonuclease 1 (APE1) (AID 1705). The gist of the method:
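Fluorogenic double-stranded THF abasic-site substrate (5'-TAMRA/3'-BHQ-2), 50 nM final. Enzyme preincubated with compound 15 min at room temperature, then substrate added. Kinetic fluorescence (ex 525/em 598 nm) read three times at 60 s intervals; activity taken as third-minus-first read difference.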

A short description of test [22]: Counterscreen for APE1 Inhibitors: Fluorescent Dye Displacement Validation Assay (AID 1707).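 Note: plate controls were ThO with dsDNA and no compound for no effect and ThO without dsDNA for full effect.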 In a few lines:
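Signal: ThO fluorescence (ex 480 nm/em 540 nm) on binding 50 nM dsDNA; displacement by test compound reduces it. Conditions: 250 nM dye, 50 mM Tris-HCl pH7.5, 2 mM MgCl2, 50mM NaCl, 0.01% Tween-20.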

Values without a mark were called inactive. Results filed as inconclusive are left out. Activity calls are given as the source filed them. Unless noted, calls come from the whole dose curve; as a rule, active = well fitted curve in the direction sought with a large enough effect; inconclusive = small, poorly fitted or top-dose-only effect, or another doubt; inactive = no such curve, though single readings can be large; an effect the other way counts as inactive or inconclusive.

Muscarinic acetylcholine receptor M1 (Rattus norvegicus), sequence (P08482 whole entry, looked up): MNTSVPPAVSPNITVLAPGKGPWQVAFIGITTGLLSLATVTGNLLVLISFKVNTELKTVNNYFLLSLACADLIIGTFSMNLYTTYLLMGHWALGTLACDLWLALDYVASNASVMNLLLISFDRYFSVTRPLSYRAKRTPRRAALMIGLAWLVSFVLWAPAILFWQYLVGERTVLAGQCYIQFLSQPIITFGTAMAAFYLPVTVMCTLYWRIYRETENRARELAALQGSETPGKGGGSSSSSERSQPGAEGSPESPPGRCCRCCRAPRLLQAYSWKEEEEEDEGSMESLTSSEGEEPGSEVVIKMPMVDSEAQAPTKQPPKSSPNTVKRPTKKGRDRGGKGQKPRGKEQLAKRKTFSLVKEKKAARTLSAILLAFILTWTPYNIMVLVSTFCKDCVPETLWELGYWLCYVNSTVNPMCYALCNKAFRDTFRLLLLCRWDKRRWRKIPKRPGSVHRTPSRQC
Pyruvate kinase (Leishmania mexicana), sequence (Q27686 2-499 E452W): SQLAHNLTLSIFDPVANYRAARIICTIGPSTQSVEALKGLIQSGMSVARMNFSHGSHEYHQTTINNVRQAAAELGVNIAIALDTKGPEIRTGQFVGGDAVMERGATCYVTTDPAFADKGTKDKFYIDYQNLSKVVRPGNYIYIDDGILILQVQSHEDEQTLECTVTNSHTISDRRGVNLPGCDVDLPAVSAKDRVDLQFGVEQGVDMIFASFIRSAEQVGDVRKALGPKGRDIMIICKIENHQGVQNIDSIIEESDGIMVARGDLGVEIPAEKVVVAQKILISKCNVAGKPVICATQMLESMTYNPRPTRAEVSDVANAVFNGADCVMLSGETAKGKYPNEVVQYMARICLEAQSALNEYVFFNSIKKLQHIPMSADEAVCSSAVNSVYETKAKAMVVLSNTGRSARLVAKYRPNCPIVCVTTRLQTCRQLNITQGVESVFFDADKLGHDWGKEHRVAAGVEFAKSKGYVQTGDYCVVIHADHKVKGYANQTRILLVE
Cytochrome P450 1A2 (Homo sapiens), sequence (P05177 whole entry, looked up): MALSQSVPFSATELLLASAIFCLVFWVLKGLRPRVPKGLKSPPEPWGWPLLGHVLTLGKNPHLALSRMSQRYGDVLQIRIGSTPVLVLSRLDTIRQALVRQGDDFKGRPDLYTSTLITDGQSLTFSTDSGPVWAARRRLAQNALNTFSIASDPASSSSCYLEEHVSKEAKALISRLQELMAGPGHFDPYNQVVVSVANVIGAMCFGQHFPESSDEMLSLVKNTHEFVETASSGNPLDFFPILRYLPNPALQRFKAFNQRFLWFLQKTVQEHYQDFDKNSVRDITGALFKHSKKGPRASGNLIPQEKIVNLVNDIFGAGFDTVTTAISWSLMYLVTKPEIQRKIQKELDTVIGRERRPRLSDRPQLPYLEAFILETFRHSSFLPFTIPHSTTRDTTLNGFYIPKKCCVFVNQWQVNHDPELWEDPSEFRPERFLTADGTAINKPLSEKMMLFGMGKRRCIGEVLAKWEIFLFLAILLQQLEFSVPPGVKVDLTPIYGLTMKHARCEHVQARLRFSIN
Guanine nucleotide-binding protein G(i) subunit alpha-1 (Homo sapiens), sequence (P63096 whole entry, looked up): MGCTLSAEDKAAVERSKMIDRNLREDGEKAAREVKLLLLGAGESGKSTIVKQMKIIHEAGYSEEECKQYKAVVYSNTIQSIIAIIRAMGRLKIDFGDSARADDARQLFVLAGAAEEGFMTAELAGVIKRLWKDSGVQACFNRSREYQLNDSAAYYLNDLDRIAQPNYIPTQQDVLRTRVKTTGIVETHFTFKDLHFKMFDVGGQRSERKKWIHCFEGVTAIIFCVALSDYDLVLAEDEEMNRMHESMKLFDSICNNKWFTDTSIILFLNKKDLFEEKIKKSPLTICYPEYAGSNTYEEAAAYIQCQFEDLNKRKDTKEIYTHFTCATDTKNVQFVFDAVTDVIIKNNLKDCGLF
Alpha-galactosidase A (Homo sapiens), sequence (P06280 whole entry, looked up): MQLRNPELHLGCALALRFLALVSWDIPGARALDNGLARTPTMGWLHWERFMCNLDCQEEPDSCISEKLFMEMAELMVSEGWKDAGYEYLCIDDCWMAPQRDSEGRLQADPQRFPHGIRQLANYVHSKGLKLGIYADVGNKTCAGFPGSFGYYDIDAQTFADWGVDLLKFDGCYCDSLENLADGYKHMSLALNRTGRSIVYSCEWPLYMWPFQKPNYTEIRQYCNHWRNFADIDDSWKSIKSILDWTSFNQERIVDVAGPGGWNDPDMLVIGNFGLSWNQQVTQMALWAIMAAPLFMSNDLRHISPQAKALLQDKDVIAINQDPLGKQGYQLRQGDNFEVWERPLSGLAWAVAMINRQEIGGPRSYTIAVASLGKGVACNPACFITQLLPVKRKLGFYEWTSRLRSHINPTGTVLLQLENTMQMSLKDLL
DNA repair nuclease/redox regulator APEX1 (Homo sapiens), sequence (P27695 whole entry, looked up): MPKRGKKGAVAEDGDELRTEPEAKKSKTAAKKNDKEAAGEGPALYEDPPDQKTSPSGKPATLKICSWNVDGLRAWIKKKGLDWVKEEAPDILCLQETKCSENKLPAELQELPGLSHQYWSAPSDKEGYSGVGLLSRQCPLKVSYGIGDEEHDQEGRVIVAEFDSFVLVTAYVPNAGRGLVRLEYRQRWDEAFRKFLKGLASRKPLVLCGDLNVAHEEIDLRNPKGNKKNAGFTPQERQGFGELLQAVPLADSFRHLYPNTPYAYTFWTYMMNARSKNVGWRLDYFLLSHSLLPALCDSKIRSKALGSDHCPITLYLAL

With `COC(=O)c1cc2c(cn1)[nH]c1ccccc12`, the call in test [1], in test [4], in test [7], in [12], in [15] and in test [16] was inactive. The outcome in test [18], in test [19] and in test [20] was inactive. The Potency was 0.631 µM (active) in [2], > 46 µM in test [5], 15.8 µM (active) in test [9] and 3.98 µM (active) in test [11]. In [3], the activity change, negative = inhibition was -0.308%. For the same compound, the Potency result in test [6], in test [8], in [10], in [13], in [14] and in test [17] was “inactive” each time. The Potency entry in [21] and in test [22] was “inactive” in each case.
